Source: PubChem BioAssay
Active and inactive are the calls of the source. Unless noted, how the calls were made is not given here.

How the values were obtained:
[1] = A549 cell viability effects, profiling panel, calcein-AM fluorescence, 48 h, basal (AID 1162); conditions: higher = more signal; further: test concentration not given here
[2] = adipocyte viability effects, profiling panel, cell-based, 3T3-L1 adipocytes, calcein-AM fluorescence, 48 h, basal (AID 1163); conditions: 3T3-L1 adipocytes viability, higher = more signal; further: test concentration not given here
[3] = HepG2 cell viability effects, profiling panel, calcein-AM fluorescence, 48 h, basal (AID 1164); conditions: higher = more signal; further: test concentration not given here
[4] = MM1S cell viability effects, profiling panel, calcein-AM fluorescence, 48 h, basal (AID 1165); conditions: higher = more signal;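 further: viability of MM1S multiple myeloma cells under basal unstimulated conditions; test concentration not given here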
[5] = basal RPMI8226 viability, no added stimulus, profiling panel, cell-based, calcein-AM fluorescence, 48 h, PK04 Diversity Set (AID 1166); conditions: RPMI8226 myeloma viability, higher = more signal;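 further: cells grown under basal conditions without added stimulus; test concentration not given here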
[6] = basal HepG2 mitochondrial membrane potential changes, profiling panel, cell-based, JC-1 fluorescence, 24 h, 100 nL compound (AID 1167); conditions: higher = more signal; further: test concentration not given here
[7] = basal 3T3-L1 adipocyte mitochondrial potential changes, profiling panel, cell-based, JC-1 fluorescence, 3T3-L1 adipocytes, 24 h, 100 nL compound (AID 1168); conditions: JC-1 mitochondrial fluorescence, higher = more signal, called active from +8 up or from −8 down; further: test concentration not given here
[8] = basal RPMI8226 mitochondrial membrane potential changes, profiling panel, cell-based, JC-1 fluorescence, 24 h, 100 nL compound (AID 1169); conditions: RPMI8226 myeloma, JC-1 mitochondrial potential fluorescence, higher = more signal; further: test concentration not given here
[9] = basal MM1S mitochondrial membrane potential changes, profiling panel, cell-based, JC-1 fluorescence, 24 h, 100 nL compound (AID 1170); conditions: higher = more signal; further: test concentration not given here
[10] = A549 lung cancer cell viability effects, profiling panel, resazurin fluorescence, 24 h, PK04 Diversity Set (AID 1171); conditions: higher = more signal, called active from +8 up or from −8 down; further: test concentration not given here
[11] = HepG2 liver cancer cell viability effects, profiling panel, resazurin fluorescence, 24 h, PK04 Diversity Set (AID 1172); conditions: higher = more signal; further: test concentration not given here
[12] = basal S. cerevisiae growth modulation, no modifier, primary screen, OD600, strain BY4716, 24 h, basal condition (AID 1173); conditions: OD600, 24 h, higher = more signal, called active from +8 up or from −8 down
[13] = MM1S myeloma cell viability, profiling panel, resazurin fluorescence, basal, 24 h, PK04 Diversity Set (AID 1174); conditions: higher = more signal, called active from +8 up or from −8 down;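 further: MM1S multiple myeloma cell line; test concentration not given here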
[14] = biological target: Dihydroorotate dehydrogenase (quinone), mitochondrial (Plasmodium falciparum (isolate 3D7)) (UniProt Q08210); assay: PfDHODH enzyme inhibitors, primary screen, biochemical, C-terminal His tag, absorbance 600 nm (AID 1175); conditions: DCIP absorbance 600 nm, higher = more signal, called active from +8 up or from −8 down;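 further: recombinant parasite enzyme with a five histidine tag at its C terminus; test concentration not given here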
Sequence of Dihydroorotate dehydrogenase (quinone), mitochondrial (Plasmodium falciparum (isolate 3D7)) (Q08210 whole entry, looked up): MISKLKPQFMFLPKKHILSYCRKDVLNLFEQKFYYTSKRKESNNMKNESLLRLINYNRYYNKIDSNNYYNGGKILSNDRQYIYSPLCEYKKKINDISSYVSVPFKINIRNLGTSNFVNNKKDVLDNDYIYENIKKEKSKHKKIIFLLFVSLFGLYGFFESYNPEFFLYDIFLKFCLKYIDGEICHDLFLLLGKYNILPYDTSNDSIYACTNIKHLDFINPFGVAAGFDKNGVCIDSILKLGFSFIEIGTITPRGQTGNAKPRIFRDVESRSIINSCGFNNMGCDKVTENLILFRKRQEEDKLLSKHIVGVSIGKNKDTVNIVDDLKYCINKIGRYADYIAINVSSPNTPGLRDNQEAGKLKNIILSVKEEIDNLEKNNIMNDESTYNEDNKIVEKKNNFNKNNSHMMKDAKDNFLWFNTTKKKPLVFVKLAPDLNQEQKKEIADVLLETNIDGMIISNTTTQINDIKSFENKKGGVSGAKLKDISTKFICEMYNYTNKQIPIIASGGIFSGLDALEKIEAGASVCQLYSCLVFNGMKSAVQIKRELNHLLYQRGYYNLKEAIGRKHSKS

[15] = P. aeruginosa biofilm formation inhibitors, primary screen, strain PAO1, LB-PBS medium, absorbance 600 nm (AID 1176); further: test concentration not given here; conditions: P. aeruginosa PAO1 growth/biofilm, A600, 12 h; higher = more signal
[16] = S. cerevisiae RM11-1a growth modifiers, primary screen, strain RM11-1a, OD600, basal, 24 h (AID 1177); conditions: OD600, 24 h, higher = more signal, called active from +8 up or from −8 down;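 further: cultures grown under basal conditions with no added stressor; test concentration not given here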
[17] = E. coli acrAB mutant growth effects, primary screen, E. coli filamentation inducers, strain DRC39, OD650, 24 h (AID 1178); conditions: higher = more signal, called active from +8 up or from −8 down;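 further: growth measured as culture turbidity by optical density at 650 nm; test concentration not given here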
[18] = E. coli acrAB mutant growth effects, primary screen, E. coli filamentation inducers, strain DRC39, OD650, 48 h (AID 1179);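 further: screen aims at cell division blockers that make cells filament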; conditions: E. coli DRC39 delta-acrAB growth, higher = more signal, called active from +8 up or from −8 down
[19] = RPMI8226 myeloma cell viability, profiling panel, resazurin fluorescence, basal, 24 h, PK04 Diversity Set (AID 1180); conditions: higher = more signal;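 further: RPMI8826 multiple myeloma cell line at 5000 cells per well; test concentration not given here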
[20] = biological target: E3 ubiquitin-protein ligase XIAP (Homo sapiens) (UniProt P98170); assay: XIAP binders, primary screen, biophysical, small-molecule microarray, fluorescence 635 nm (AID 1181); conditions: small-molecule microarray binding, higher = more signal;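 further: score merges 667 nm emission and signal to noise over triplicate slides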
Sequence of E3 ubiquitin-protein ligase XIAP (Homo sapiens) (P98170 whole entry, looked up): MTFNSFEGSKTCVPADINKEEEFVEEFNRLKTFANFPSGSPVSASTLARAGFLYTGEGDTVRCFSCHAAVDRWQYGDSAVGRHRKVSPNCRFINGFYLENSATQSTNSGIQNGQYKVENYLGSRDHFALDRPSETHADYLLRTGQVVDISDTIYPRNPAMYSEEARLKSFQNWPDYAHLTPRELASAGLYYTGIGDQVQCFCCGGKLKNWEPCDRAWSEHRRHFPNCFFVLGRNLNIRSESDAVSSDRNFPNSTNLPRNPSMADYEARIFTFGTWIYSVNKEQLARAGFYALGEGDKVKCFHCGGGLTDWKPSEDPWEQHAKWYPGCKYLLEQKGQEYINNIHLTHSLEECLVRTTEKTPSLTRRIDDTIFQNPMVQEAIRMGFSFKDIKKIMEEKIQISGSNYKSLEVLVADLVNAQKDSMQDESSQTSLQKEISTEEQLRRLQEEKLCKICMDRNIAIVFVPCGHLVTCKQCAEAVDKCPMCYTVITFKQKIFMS

Structure (SMILES)	z-score [1]	z-score [2]	z-score [3]	z-score [4]	z-score [5]	z-score [6]	z-score [7]	z-score [8]	z-score [9]	z-score [10]	z-score [11]	z-score [12]	z-score [13]	composite z-score [14]	z-score [15]	z-score [16]	z-score [17]	z-score [18]	z-score [19]	composite z-score [20]
COC(=O)Cn1c(C(=O)N(C)C)cc2c1C[C@H]1CN(C(=O)c3ccccc3)[C@@](Cc3ccc(F)cc3)(C(=O)OC)[C@@H]21	-0.0599	-1.23	0.0845	-1.38	-1.58	0.0394	-0.53 (inactive)	0.446	-0.148	-0.421 (inactive)	-0.836	2.15 (inactive)	-0.702 (inactive)	0.289 (inactive)	0.743 (inactive)	1.34 (inactive)	-0.61 (inactive)	-0.582 (inactive)	-0.795	-0.13
CN1C(=O)C2C=CC(C(O)C#Cc3ccccc3)N(Nc3ccccc3)C2C1=O (stereo not given)	-1.12	-0.341	-0.255	-1.05	-0.398	-1.36	0.39 (inactive)	-1	-1	0.699 (inactive)	-0.264	-1.36 (inactive)	-1.06 (inactive)	0.164 (inactive)	-0.103 (inactive)	1.39 (inactive)	-0.0835 (inactive)	-1.05 (inactive)	-0.633	0.394
COc1ccc(NC(=O)O[C@H]2[C@H](OC(=O)Nc3ccccc3)[C@H](OC(=O)Nc3ccccc3)[C@@H](OC)O[C@@H]2CO)cc1	-0.985	0.998	-1.29	-2.7	-2.72	-0.186	-0.0233 (inactive)	-0.339	-0.261	-1.44 (inactive)	-1.05	0.593 (inactive)	-1.49 (inactive)	1.59 (inactive)	0.509 (inactive)	0.767 (inactive)	0.124 (inactive)	0.0606 (inactive)	-0.936	-0.0599
CC(C)C[C@@H]1NC(=O)[C@@H]2C[C@H](C(=O)NCCCCN(C)C)[C@H](c3cccc(OCCO)c3)N2C1=O	0.355	0.507	-1.2	0.26	0.54	-0.627	0.454 (inactive)	-0.601	-0.443	0.389 (inactive)	0.0064	-0.453 (inactive)	0.303 (inactive)	-1.21 (inactive)	0.655 (inactive)	-0.121 (inactive)	0.0825 (inactive)	-0.653 (inactive)	-0.127	-0.0749
O=C(NCCCCCNC(=O)/C(Cc1ccccc1)=N/O)OCc1ccccc1	1.54	0.989	-0.756	-0.781	0.476	-0.348	0.627 (inactive)	0.567	-0.877	0.766 (inactive)	0.619	-3.54 (inactive)	0.63 (inactive)	-0.713 (inactive)	0.695 (inactive)	-1.21 (inactive)	1.92 (inactive)	1.42 (inactive)	1.09	-0.253
NC(=O)N1C(=O)C2C(C1=O)C1C=C(CCCO)C2C(c2cccs2)N1Cc1cccc(OC(F)(F)F)c1 (stereo not given)	0.604	0.151	-0.4	-2.98	-1.11	-0.339	-0.678 (inactive)	0.146	1.37	0.48 (inactive)	0.0214	-3.57 (inactive)	-0.637 (inactive)	-0.376 (inactive)	-0.223 (inactive)	0.199 (inactive)	-0.205 (inactive)	-0.692 (inactive)	-0.18	0.195
C=CCNC(=O)[C@@H]1[C@H]2C(=O)O[C@H](c3ccccc3)[C@H](c3ccccc3)N2[C@H](c2ccc(O)cc2)[C@@]12C(=O)N(C(=O)OCCOC)c1ccc(C#CC3(O)CCCCCC3)cc12	0.0287	0.284	0.446	0.362	0.895	0.577	0.8 (inactive)	0.244	-0.432	0.395 (inactive)	0.919	0.444 (inactive)	-0.689 (inactive)	0.263 (inactive)	-0.123 (inactive)	0.3 (inactive)	0.891 (inactive)	0.957 (inactive)	0.196	-0.391
O[C@@H](Cc1ccccc1)[C@@H](/C=C/C1CC1)N(CC#Cc1ccccc1)Cc1cccc(Cl)c1	0.136	-0.166	0.891	-0.217	-0.0958	-0.549	0.274 (inactive)	0.256	-1.16	2.89 (inactive)	2.5	0.465 (inactive)	1.61 (inactive)	-0.312 (inactive)	-0.131 (inactive)	0.438 (inactive)	0.839 (inactive)	1.01 (inactive)	2.06	-0.0931
C=CCN1C(=O)[C@@]2(CCS(=O)(=O)c3ccccc3)N=C(c3ccc(OCCCO)cc3)O[C@H]2c2ccccc21	0.0843	0.473	0.684	-0.786	-2.05	-0.692	1.79 (inactive)	-0.995	0.0237	-0.812 (inactive)	-0.436	0.698 (inactive)	-0.427 (inactive)	-0.218 (inactive)	0.563 (inactive)	1.45 (inactive)	-0.0209 (inactive)	0.242 (inactive)	-2.12	-0.0421
